This note sets out measurements from PubChem BioAssay AID1445 (SRMLSC, 2008).

Among all 220,000 compounds or so, about 910 (0.41%) were called active.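 The calls were made as follows: active = primary inhibition above the hit cutoff, then over 50% inhibition at one or more dose response concentrations (cut at about 23% in these data, passing the limit was not always enough); inconclusive = conflicting primary data, or primary hits not chosen for dose response; inactive = low primary inhibition, or under 50% at every dose.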 The list comes from a sample in which actives are over-represented; it also holds similar structures and randomly drawn compounds. Results with a measured potency or affinity are listed apart.

The target of this experiment is Aminopeptidase N (Plasmodium falciparum (isolate 3D7)) (UniProt O96935). As to the kind of experiment: P. falciparum M1AAP inhibitors, biochemical, fluorogenic H-Leu-NHMec substrate, 1536-well (AID 1445).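 Also: plate controls were DMSO full reaction for no effect and no enzyme background for full effect.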 Conditions: recombinant M1AAP, H-Leu-NHMec fluorogenic kinetic assay; at 30 µM, hits give high values unless noted.
Aminopeptidase N (Plasmodium falciparum (isolate 3D7)), sequence (O96935 whole entry, looked up): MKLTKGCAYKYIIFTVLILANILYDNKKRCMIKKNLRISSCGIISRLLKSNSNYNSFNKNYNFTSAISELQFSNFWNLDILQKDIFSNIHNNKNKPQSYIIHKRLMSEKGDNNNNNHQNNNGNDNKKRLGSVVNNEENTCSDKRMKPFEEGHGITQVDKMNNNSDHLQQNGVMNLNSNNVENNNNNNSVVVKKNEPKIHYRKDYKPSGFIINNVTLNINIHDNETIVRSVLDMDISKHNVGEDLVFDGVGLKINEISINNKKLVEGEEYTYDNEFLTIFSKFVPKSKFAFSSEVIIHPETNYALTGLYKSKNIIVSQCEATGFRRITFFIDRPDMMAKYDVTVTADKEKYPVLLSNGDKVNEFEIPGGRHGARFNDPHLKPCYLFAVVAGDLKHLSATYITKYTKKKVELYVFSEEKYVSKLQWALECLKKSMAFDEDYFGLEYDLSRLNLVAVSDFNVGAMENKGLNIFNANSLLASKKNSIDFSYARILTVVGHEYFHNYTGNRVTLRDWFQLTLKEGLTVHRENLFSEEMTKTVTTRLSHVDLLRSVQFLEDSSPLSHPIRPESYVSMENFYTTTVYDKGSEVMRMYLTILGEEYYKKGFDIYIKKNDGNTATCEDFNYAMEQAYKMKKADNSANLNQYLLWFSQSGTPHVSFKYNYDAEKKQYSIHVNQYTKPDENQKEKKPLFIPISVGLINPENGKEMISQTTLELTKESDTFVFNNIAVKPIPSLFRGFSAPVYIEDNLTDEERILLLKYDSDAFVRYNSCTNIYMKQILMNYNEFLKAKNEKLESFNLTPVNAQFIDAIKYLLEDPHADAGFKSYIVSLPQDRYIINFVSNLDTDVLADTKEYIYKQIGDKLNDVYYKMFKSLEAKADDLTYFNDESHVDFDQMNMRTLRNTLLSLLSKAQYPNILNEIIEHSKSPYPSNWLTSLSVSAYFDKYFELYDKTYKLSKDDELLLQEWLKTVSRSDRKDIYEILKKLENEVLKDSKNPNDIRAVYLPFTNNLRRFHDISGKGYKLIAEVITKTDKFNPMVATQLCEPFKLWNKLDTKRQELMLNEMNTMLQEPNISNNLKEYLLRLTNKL
For `N=c1c(C(=O)NCC2CCCO2)cc2c(=O)n3ccccc3nc2n1Cc1cccnc1` (stereo not given), the inhibition is 20% (inactive). For the compound `CCOC(=O)COc1ccc2ccccc2c1/C=C/[N+](=O)[O-]`, the inhibition was 4.98% (inactive).

Turning to `CCC1CCCCN1CCCNC(=O)CC1Oc2ccccc2NC1=O` (stereo not given), the inhibition is 7.18% (inactive). On to `Cc1ccc2c(c1)-c1c(cnn1CC(=O)O)CO2`, for which the inhibition is 0.53% (inactive). As for `CCCc1cc(=O)[nH]c(Nc2cc(OC)ccc2OC)n1`, the inhibition is -0.31% (inactive). As to `CCCCCCC(=O)N(O)C1CC(=O)N(c2ccc(C)cc2)C1=O` (stereo not given), the inhibition is 35.5% (inactive).

On to `Cc1c(NC(=O)CSc2nncc3ccccc23)c(=O)n(-c2ccccc2)n1C`, for which the inhibition is 3.35% (inactive). Take `O=[N+]([O-])c1ccc(Oc2c(F)c(F)nc(N3CCCC3)c2F)cc1`: the inhibition was 1.61% (inactive). As to `COC(=O)/C=C/c1ccsc1NC(C)=O`, the inhibition was 7.35% (inactive).

In the case of `COc1ccc(Nc2nc3ccccc3nc2NS(=O)(=O)c2cccs2)cc1`, the inhibition is 10.1% (inactive). As to `Cc1cccc(N(CC(=O)NC2CCCC2)C(=O)CS(=O)CC(=O)Nc2ccc3c(c2)OCO3)c1C` (stereo not given), the inhibition was 6.68% (inactive). For the compound `O=C(COC(=O)c1cccs1)NC1CCCCC1`, the inhibition was 4.47% (inactive). As to `Cc1nn(-c2ccccc2)c(Cl)c1/C=C1\SC(=S)N(C)C1=O`, the inhibition is -0.16% (inactive).

On to `CCn1c(CSc2nc3ccccc3s2)nnc1SCC(=O)c1ccc(O)cc1O`, for which the inhibition is 6.78% (inactive). Take `N/C(Cc1nc(-c2ccc(Br)cc2)cs1)=N\O`: the inhibition is 1.76% (inactive). As to `C/C(=N/NC(=O)c1sc(NS(=O)(=O)c2ccccc2)nc1C)c1ccccc1`, the inhibition is 18.9% (inactive). As to `CCCCn1c(SCC(=O)Nc2cc(C)on2)nc2ccsc2c1=O`, the inhibition is 0.46% (inactive). For the compound `O=C(O)c1c2c(nc3ccc(S(=O)(=O)N4CCC(C(=O)N5CCCCC5)CC4)cc13)CCCC2`, the inhibition was 4.87% (inactive). Next, `COc1ccc(CN2C(=O)c3cccc4cccc(c34)C2=O)cc1`: -0.38% (inactive); `Cc1ccc(S(=O)(=O)N(Cc2cc3cc4c(cc3[nH]c2=O)OCCO4)CC2CCCO2)cc1` (stereo not given): 8.8% (inactive); `CC1=CN2C(=N)/C(=C/c3ccc(C)o3)C(=O)N=C2S1`: 20.6% (inactive). For the compound `Cc1cc(NC(=O)Nc2cccs2)no1`, the inhibition was 6.28% (inactive). Take `O=C(CCCCCN1C(=O)c2ccccc2C1=O)NCc1ccco1`: the inhibition is 19.7% (inactive).

In the case of `COc1ccc(CNC(=O)c2ccccc2SC)cc1`, the inhibition is -2.23% (inactive).

Turning to `O=C(Nc1ccc(-n2ccnc2P(=O)(O)c2ccccc2)cc1)c1ccccc1Cl`, the inhibition was 75.1% (active). Consider `COc1ccc(NC(=O)c2ccccc2NS(=O)(=O)c2ccc(C)cc2)c([N+](=O)[O-])c1`, for which the inhibition is 11.4% (inactive). For `Cc1ccc(C2C=C(c3ccccc3)Nc3nc(N4C(=O)CCC4=O)nn32)cc1` (stereo not given), the inhibition is 4.75% (inactive). Consider `CCc1nnc(NS(=O)(=O)c2ccc(NC(=O)/C=C/c3ccc(F)cc3)cc2)s1`, for which the inhibition was 3.37% (inactive).

In the case of `Nc1c(C(=O)O)ccc2c1C(=O)c1ccccc1C2=O`, the inhibition is 4.92% (inactive). As to `Oc1c(Cl)cc(Cl)cc1C=Nc1ccc(Br)cc1`, the inhibition was 12.1% (inactive). With `CCCc1cc(=O)oc2c(CN3CCOCC3)c(O)ccc12`, the inhibition was 21.8% (inactive). For the compound `COc1ccc(/C=C2\N=C(SC)SC2=O)cc1OC`, the inhibition is -0.19% (inactive). Next, `COC(=O)c1ccc(Sc2ccc(C)cc2)c(N)c1`: 11.3% (inactive).

As to `CCOc1ccc2nc(NC(=O)CSc3ccccc3)sc2c1`, the inhibition is 8.9% (inactive). Take `COc1cccc(C(=O)OCC(=O)c2c[nH]c3ccccc23)c1O`: the inhibition is 6.87% (inactive). Next, `O=C(O)CCC(=O)NNC(=O)c1cccc(Cl)c1`: 8.54% (inactive); `C/C(CC(=O)Nc1cccc(C(F)(F)F)c1)=N/NC(=O)C(=O)NCCO`: 8.99% (inactive).

Consider `CC(C)c1ccc(-c2csc(NC(=O)c3cccs3)c2C(=O)O)cc1`, for which the inhibition was 8.46% (inactive).

Regarding `CCC(C)[C@H](NC(=O)NC1CC1)C(=O)O` (stereo not given in full), the inhibition was 5.68% (inactive). Regarding `CCOc1ccc(-c2cn(-c3cccc(SC)c3)c(=O)[nH]2)cc1`, the inhibition is 7.5% (inactive). In the case of `O=C(O)CC(C(=O)O)N1C(=O)/C(=C/c2ccc(-c3nc4ccccc4s3)o2)SC1=S` (stereo not given), the inhibition is 24.7% (active). Consider `CC(=O)Nc1ccc(Nc2nc3ccccc3nc2NS(=O)(=O)c2ccccc2)cc1`, for which the inhibition was 14.8% (inactive).

In the case of `O=C(C1CCCCC1)N1CCCn2c1nc1ccccc12`, the inhibition was 26.8% (active). `COc1ccc(-n2c(SCC(=O)NCCC(C)C)nc3ccsc3c2=O)cc1`: the inhibition is -0.48% (inactive).

`COc1cc(C(=S)N2CCOCC2)cc(OC)c1OC(=O)Cc1ccc(F)cc1`: the inhibition is 7.01% (inactive). For the compound `COc1ccc(NC(=O)Nc2cccc(Cl)c2Cl)c(OC)n1`, the inhibition was 4.95% (inactive). Next, `COc1ccc(/C=C/C(=O)NCc2cnn(C)c2C)cc1COc1ccc(Br)cc1`: -0.2% (inactive). For `Cc1cccc(S(=O)(=O)Nc2nc3ccccc3nc2NCc2ccco2)c1`, the inhibition is 14.8% (inactive). Regarding `O=S(=O)(Nc1nc2ccccc2nc1Cl)c1ccccc1`, the inhibition is 7.23% (inactive). Turning to `CCn1c(SCC(=O)Nc2nc3ccccc3s2)nnc1-c1ccc(Br)cc1`, the inhibition is 4.22% (inactive). Next, `O=C(Nc1ccc2ncccc2c1)c1ccccc1Cl`: 16.8% (inactive); `CSc1ccc(-c2nnn(CC(=O)NCc3ccccc3)n2)cc1`: -1.85% (inactive). In the case of `Cc1nc(-c2cccc(S(=O)(=O)N3CC(C)OC(C)C3)c2)cs1` (stereo not given), the inhibition was -2.63% (inactive).

On to `CC(=C\c1ccccc1)/C=C1/SC(=S)N(C(C(=O)O)C(C)C)C1=O` (stereo not given), for which the inhibition is 8.4% (inactive). Take `CC1(C)NC(=O)N(CC(O)COc2cccc(F)c2)C1=O` (stereo not given): the inhibition is 7.39% (inactive). With `CC(C)N(C(=O)CSc1nnc(Cc2ccc3c(c2)OCO3)n1C)C(C)C`, the inhibition is -1.85% (inactive).

Take `N#Cc1nc(-c2ccco2)oc1NCCCN1CCOCC1`: the inhibition was 6.97% (inactive). Take `CC(C)C(=O)NC(=S)Nc1ccc(S(=O)(=O)Nc2nccs2)cc1`: the inhibition was 2.01% (inactive). For the compound `Cc1nc2cc(NC(=O)c3ccc(N4C(=O)CCC4=O)cc3)ccc2s1`, the inhibition is -5.53% (inactive). Next, `COc1ccc(Br)cc1/C=N/NC(=O)c1cc(Br)ccc1O`: 9.13% (inactive); `NS(=O)(=O)c1ccc(NC(=S)NC(=O)/C=C/c2ccco2)cc1`: 22.5% (inactive); `N#Cc1nc(Cc2cccc3ccccc23)oc1NCCCN1CCOCC1`: 6.12% (inactive). In the case of `Cc1cnc(C)c(N2CCC(C(=O)NCc3cccs3)CC2)n1`, the inhibition was 3.94% (inactive). Next, `Cc1cc2cc(C#N)c(NCCNC(=S)NCCCN3CCOCC3)nc2cc1C`: 11% (inactive).

With `COc1ccc(C(=O)CSc2cc(C)nc(SCC(=O)c3ccc(C)cc3)n2)cc1`, the inhibition was 12.2% (inactive). For `CCc1ccc2[nH]c(=O)c(CN(CCN(CC)CC)C(=O)NC3CCCCC3)cc2c1`, the inhibition was 6.76% (inactive). As for `C=CCn1c(-c2ccccc2[N+](=O)[O-])n[nH]c1=S`, the inhibition is -1.25% (inactive). For `CC1(C)OC(=O)C(=Cc2ccc(-c3ccc(Cl)c(C(=O)O)c3)o2)C(=O)O1`, the inhibition is 8.63% (inactive). Next, `Cc1ccc(NC(=O)Nc2cccs2)cc1`: 9.98% (inactive); `COc1cc(C2c3c(-c4ccccc4O)n[nH]c3C(=O)N2Cc2ccco2)cc(OC)c1OC` (stereo not given): 3.24% (inactive).
